Source: ChEMBL document CHEMBL4513216, “Probing the Open Global Health Chemical Diversity Library for Multistage-Active Starting Points for Next-Generation Antimalarials” (ACS Infect Dis, 2020)
Screen size: about 69,000 compounds; about 8,600 (12%) showed an effect of 50% or more. The entries come from a sample that favours strong results as a whole.

These molecules were tested on Plasmodium berghei (assay: Screen against P. berghei liver stage (PbLuc), transformed with Luciferase, at 10uM). Conditions: tested at 10 uM.
Assay type: functional, HepG2
`Cc1cc(-c2cc(N)c(=O)n(CC(=O)N3CCCC(C)C3)n2)c(C)o1` (centres undefined) was tested, and the INHIBITION was 22.35%.
`Nc1cc(-c2c[nH]nc2C2CCCN2CCCc2ccccc2)ccn1` (centres undefined) gave an INHIBITION of 17.8%.
`CCC(=O)N1Cc2nccn2CC(CN(C)Cc2cccnc2)C1` (centres undefined) showed an INHIBITION of 39.2%.
For `Cc1c(NC(=O)CN2CCN(C3CCCC3)C(=O)C2)cnn1C`, the INHIBITION was 7.85%.
For `CC(C)N(C(=O)N1CCn2cncc2C1)C(C)C`, the INHIBITION was 52.2%.
For `c1cnn(-c2ccc(CN3CCCC(Cn4cncn4)C3)cc2)c1` (centres undefined), the INHIBITION was 13.3%.
Work on `CC(C)CN1CCc2[nH]cnc2C12CCN(C(=O)c1ccccn1)CC2` yielded an INHIBITION of 55%.
`CCS(=O)(=O)N1CCCC2(CCCN2C(=O)c2cscn2)C1` (centres undefined) showed an INHIBITION of 4.02%.
`Cc1cccc(CN2CCc3c(nc(N4CCCCC4C)[nH]c3=O)C2)n1` (centres undefined) was tested, and the INHIBITION was 18.2%.
Work on `CN(C)S(=O)(=O)N1CCCC(c2nccn2Cc2cccnc2)C1` (centres undefined) yielded an INHIBITION of 11.9%.
In the case of `CC(C)(C)CN1CCCC12Cc1ccccc1CNC2=O` (centres undefined), the INHIBITION is reported as 32.5%.
With `COc1ccc(-c2cc(C3CCCCCN3S(C)(=O)=O)on2)cc1` (centres undefined) the INHIBITION was 12.725%.
`OC1(CN2CCN(c3cccc(C(F)(F)F)c3)CC2)CNCCOC1` (centres undefined) showed an INHIBITION of 41.5%.
`NCCCC(=O)N1CCC2(CC1)CN(C(=O)c1ccc(Cl)cc1)CCO2` was tested, and the INHIBITION was 4.35%.
Work on `O=C(C1CC1)N1C[C@H]2CCCN(S(=O)(=O)c3ccc(Cl)s3)[C@H]2C1` yielded an INHIBITION of 31.3%.
In the case of `CCOCC1c2c(cnn2CC2CC2)CCN1Cc1nccs1` (centres undefined), the INHIBITION is reported as 30.3%.
`CS(=O)(=O)N1CCOCC2(CCN(C(=O)c3cccnc3)CC2)C1` showed an INHIBITION of 18.5%.
In the case of `COCc1cncc2c1CCN(C(=O)c1ccc(C)o1)C2`, the INHIBITION is reported as 7.11%.
For `COc1ccccc1C(=O)N1Cc2cc(C)ccc2OCC1CN(C)C` (centres undefined), the INHIBITION was 60.3%.
For `COc1cc(CN(C)C(=O)NCCNC(=O)C2CC2)ccc1SC`, the INHIBITION was 52.9%.
With `COc1cccc(CN2C[C@@H]3COC[C@]3(COc3cccnc3)C2)c1` the INHIBITION was 67.2%.
`Cc1occc1C(=O)N1CCC[C@]2(C[C@@H](OCc3ccncc3)CO2)C1` gave an INHIBITION of -9.67%.
In the case of `C1CC(CN2C[C@@H]3CC[C@H]2CN(Cc2noc(C4CCCC4)n2)C3)C1`, the INHIBITION is reported as 18.6%.
`CC(C)CN(Cc1ccccn1)Cc1ccccc1OCC(=O)O` was tested, and the INHIBITION was 54.4%.
`Cn1ccc(C(=O)NC2CCC23CCN(CC2CCOCC2)CC3)c1` (centres undefined) gave an INHIBITION of 12%.
For `Cc1ccc(-c2snnc2C(=O)NCCCO)cc1`, the INHIBITION was -19.7%.
With `COCCN1CCC(NCc2cc(F)ccc2F)C1` (centres undefined) the INHIBITION was -14%.
For `CC(=O)N1CCC12CCN(Cc1ccco1)CC2`, the INHIBITION was 9.97%.
`CCCC(NC(=O)c1cc(C)c(F)cc1F)c1nnn[nH]1` (centres undefined) was tested, and the INHIBITION was 58.5%.
In the case of `CN1CCOC(CNC(=O)CCCOc2cccc(F)c2)C1` (centres undefined), the INHIBITION is reported as -5.2%.
Molecule `COC(=O)c1c(Cl)c(C2CC2)nc2onc(C)c12` has an INHIBITION of 47.2%.
With `CN1CCC(Cc2noc(-c3cccc(Oc4ncccn4)c3)n2)CC1` the INHIBITION was -0.529%.
`CCn1cc(C2CCN(Cc3ccnc(N(C)C)c3)CC2)cn1` showed an INHIBITION of 66.7%.
`Cn1cc(C(=O)OCC(N)=O)c(-c2ccc(F)cc2F)n1` showed an INHIBITION of 58.6%.
`CCCn1nccc1NC(=O)CN1CCCC1c1c(C)nn(C)c1C` (centres undefined) gave an INHIBITION of 34.1%.
With `Cc1c(NCc2ccc(C#N)cc2)cccc1S(=O)(=O)NC1CC1` the INHIBITION was 73.9%.
For `Fc1cccc(N2CCCC3(C2)CN(c2ncccn2)CCO3)c1` (centres undefined), the INHIBITION was 80.5%.
Molecule `CCc1cccc(NC(=O)CCN2CC=C(c3cnn(C)c3)CC2)c1` has an INHIBITION of 0.348%.
For `CCc1nc(CN2CCCN(CC(O)c3ccccc3)CC2)no1` (centres undefined), the INHIBITION was -11.4%.
In the case of `Cc1nc(N2CCCC2)nc2c1CCN(C(=O)C1CCCCC1)CC2`, the INHIBITION is reported as -42.8%.
`Cc1cc(CNC(=O)CCc2c(C)nc3cc(O)nn3c2C)no1` was tested, and the INHIBITION was 15.5%.
With `COc1ccc2c(c1)C(=O)NC1(CC2)CCN(Cc2cccnc2)C1` (centres undefined) the INHIBITION was 2.1%.
For `CCN1CCN(C(=O)c2ccc(=O)n(C)c2)c2ccccc21`, the INHIBITION was 44.1%.
With `O=C(NCCc1nccs1)[C@H](c1ccccc1)n1cnnn1` the INHIBITION was -20.8%.
For `Cc1cccc(Cn2c(=O)[nH]c3csnc3c2=O)c1`, the INHIBITION was 12.8%.
With `c1coc(CN2CC[C@@H]3O[C@@H](COCc4ccncc4)CC[C@@H]32)c1` the INHIBITION was 0.164%.
`COc1ccc(CN2CCC3(CC2)C(C(=O)O)CC(=O)N3C)cc1Cl` (centres undefined) gave an INHIBITION of 39.9%.
`O=C(CCc1ccccc1F)N1CCC(Nc2cccnn2)CC1` gave an INHIBITION of 1.78%.
`Cc1nccn1C1CCCN(C(=O)c2ccc3cc[nH]c3c2)C1` (centres undefined) was tested, and the INHIBITION was 4.52%.
`CC(=O)NCc1nnn2c1CN(c1ncc(C)cn1)CCC2` showed an INHIBITION of 21.3%.
For `COC(=O)c1cccc(NCC(=O)NC(N)=O)c1`, the INHIBITION was -5.92%.
`CN(C)c1ncnc2c1CCN(C(=O)c1cccnc1)CC2` showed an INHIBITION of 20.6%.
`Cc1nn(C)c(C)c1-c1cnc(C2CCCN(S(C)(=O)=O)C2)cn1` (centres undefined) was tested, and the INHIBITION was -6.92%.
`Cc1cnc(C(=O)N2Cc3ncn(C)c3C(COCC(C)C)C2)cn1` (centres undefined) gave an INHIBITION of 43%.
In the case of `COCCc1nnc(NC(=O)Cc2ccccc2Cl)o1`, the INHIBITION is reported as 35.1%.
Work on `Cc1ccc(-c2cccc(-c3ccn(CCN4CCCC4)n3)c2)nn1` yielded an INHIBITION of 46.8%.
`COC(CNC(=O)C1CCN(S(C)(=O)=O)CC1)c1ccc(C)s1` (centres undefined) was tested, and the INHIBITION was 36.8%.
For `NCc1cnn(-c2ccccc2C(=O)NCc2ccncc2)c1`, the INHIBITION was 17.1%.
Molecule `CCOc1ccc(Oc2cc(CN)ccn2)cc1` has an INHIBITION of -5.69%.
With `COCC1CCCN(C(=O)c2ccc(NC(=O)CC(C)C)c(C)c2)C1` (centres undefined) the INHIBITION was 4.97%.
For `CCOCC(=O)N1C[C@@H]2CC[C@H]1CN(C(=O)c1ccncc1)C2`, the INHIBITION was -30.7%.
`Cn1cc(S(=O)(=O)NCCc2ccsc2)cn1` gave an INHIBITION of 70.9%.
`CN(C)C(=O)N1CCC2(CC1)CCN(Cc1ccccn1)C2=O` showed an INHIBITION of 20.5%.
`COCCCNC(=O)C(C)n1cc(Br)cn1` (centres undefined) gave an INHIBITION of -33.2%.
For `O=C1N(CCCc2ccccc2)CCCC1(O)CNCC1CCCCC1` (centres undefined), the INHIBITION was 39.5%.
Work on `COc1c(CNCc2nnc3n2CCCCC3)c(C(C)C)nn1C` yielded an INHIBITION of 27.9%.
In the case of `O=C(N1CCCC(n2cncn2)C1)C1(c2cccc(F)c2)CC1` (centres undefined), the INHIBITION is reported as 23.7%.
`Cn1ccc(C(=O)N2CCC[C@]3(C[C@@H](OCc4ccccn4)CO3)C2)n1` showed an INHIBITION of 40.9%.
`Cc1nn(C)c(Cl)c1C1CCCN1C(=O)c1ccc[nH]1` (centres undefined) was tested, and the INHIBITION was 25.1%.
`CN(CC(=O)NC1CC1)S(=O)(=O)c1ccc(F)cc1Cl` was tested, and the INHIBITION was -26.8%.
In the case of `Cc1cc2c(cc1Cl)C=CC1(CCN(CC(=O)NC3CCCC3)CC1)O2`, the INHIBITION is reported as 80%.
`Cc1nc(CNC(C)c2cccc(N3CCCC3=O)c2)cs1` (centres undefined) gave an INHIBITION of 22.7%.
For `Cc1ccc(-c2c(-c3ccccc3)ncn2CCCN2CCOCC2)o1`, the INHIBITION was 20.1%.
`CCN(CC)C(=O)[C@@H]1C[C@@H](NC(=O)c2cccn2C2CC2)CN1C` showed an INHIBITION of 20.5%.
`CC(NC(=O)COCC(F)(F)F)c1nnc2n1CCCCC2` (centres undefined) was tested, and the INHIBITION was -27.8%.
`CCc1cnc(N2CC3(CCN(Cc4ccsc4)C3)C2)nc1` showed an INHIBITION of 7.39%.
Molecule `COc1cccc(-c2cccc(CN3C[C@H]4CC[C@@H](C3)N(C)C4=O)c2)c1` has an INHIBITION of 61%.
Molecule `CN(Cc1ccc(C(N)=O)cc1)c1ccc(C(F)(F)F)cn1` has an INHIBITION of 1.79%.
`c1nc2c(c(N3CCOCC3)n1)CCNCC2` gave an INHIBITION of 27.5%.
With `COC[C@H]1CCC[C@]12CN(S(=O)(=O)c1cccs1)CCO2` the INHIBITION was -0.554%.
`COc1ccccc1CN1CCC(Cc2cnc(CN(C)C)cn2)CC1` was tested, and the INHIBITION was 8.12%.
Molecule `Cc1nn(C)c2nc(N3CCC(C(O)c4ccccn4)CC3)sc12` (centres undefined) has an INHIBITION of 55.4%.
With `COc1cccc(CCC2CCCN(C(=O)c3ccccn3)C2)c1` (centres undefined) the INHIBITION was 43.7%.
For `COCCNC(=O)c1ccoc1CN1c2ccccc2CC1C` (centres undefined), the INHIBITION was 20.9%.
Molecule `O=C(c1ccncn1)N1CCC[C@]2(C[C@H](Oc3ncccc3F)CO2)C1` has an INHIBITION of -10.3%.
With `CN1C(=O)CCC12CCC(NC(=O)NCc1cccnc1)CC2` (centres undefined) the INHIBITION was 28.5%.
`CC(=O)c1cccc(CN2CCCC23CCN(c2ccccn2)CC3)c1` gave an INHIBITION of 19.8%.
`CN(C)C(=O)COCc1cncc2c1CCN(Cc1cnn(C)c1)C2` was tested, and the INHIBITION was 23.5%.
For `CCCSc1ncc(-c2nccn2CCO)cn1`, the INHIBITION was 35.1%.
`O=C(CCc1cccs1)Nc1ccnn1C1CCS(=O)(=O)C1` (centres undefined) was tested, and the INHIBITION was 22.6%.
`COC(=O)c1ccoc1CN(C)CC(=O)NC1CCS(=O)(=O)C1` (centres undefined) was tested, and the INHIBITION was 17.9%.
For `CC(CO)CN(Cc1ccccc1)C(=O)c1csc(CN(C)C)n1` (centres undefined), the INHIBITION was 13.7%.
For `CC(C)NC(=O)[C@@H]1C[C@H](N)CN1C(=O)C1(c2ccc(Cl)cc2)CCC1`, the INHIBITION was 41.5%.
Work on `CC(C)(C(=O)N1CCCC(OCc2cccnc2)C1)n1cccc1` (centres undefined) yielded an INHIBITION of 23.1%.
Molecule `CCC(C)Oc1ccc(CNCCc2c[nH]cn2)cc1Cl` (centres undefined) has an INHIBITION of 66.8%.
Work on `CCc1ccc(C(=O)N2CCCC2c2nnc3n2CCCCC3)o1` (centres undefined) yielded an INHIBITION of 57.7%.
`CN(C)CC(O)Cn1cc(NCc2ccc(Br)cc2)cn1` (centres undefined) gave an INHIBITION of 33.1%.
Molecule `Cc1cnc(CN2CCCC2c2cnn(C)c2)cn1` (centres undefined) has an INHIBITION of -11.4%.
`CNCC[C@H]1CC(C)(C)Oc2ccc(C)cc21` gave an INHIBITION of 53%.
Work on `Cn1cncc1CN1CCCC1c1cncc(Oc2ccc(Cl)cc2)n1` (centres undefined) yielded an INHIBITION of 96.6%.
In the case of `Cc1noc(C)c1CN(C)Cc1csc(-c2ccccc2F)n1`, the INHIBITION is reported as 62.8%.
`COc1c(CNC2CCCN(c3ncccn3)C2)c(C(C)C)nn1C` (centres undefined) was tested, and the INHIBITION was 42.9%.
Work on `CN(C)c1ncccc1CNS(=O)(=O)c1ccccc1Cl` yielded an INHIBITION of -4.16%.
For `NC(=O)CN1CCCC(c2ccnc(Nc3ncccn3)c2)C1` (centres undefined), the INHIBITION was 37.55%.
